# SW480 rerep – A quantitative high throughput screen for small molecules that induce DNA re-replication in SW480 colon adenocarcinoma cells; AID 624297, 2012; SW480 DNA re-replication, Hoechst DNA content imaging, 48 h; hit rate 1.8% among 340,000; Potency, µM (doses to about 46.1 µM), without a hit: at the highest dose re-replication activation, actives largely listed as activators; also: potency is read from the fitted curve at half-maximal effect; % of control where 0% means no effect; nearly all actives have a fitted effect of over 55% in size
#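 Cells (250 per well) received 23 nL compound or DMSO by pin tool and were kept 48 hr at 37 C, 5% CO2. Nuclei were then stained with Hoechst for 40 min and scanned for DNA content.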
# IL-1B inflam inh – qHTS for Inhibitors of Inflammasome Signaling: IL-1-beta AlphaLISA Primary Screen; hit rate 4.7% among 360,000; activity change, % at 57.5 µM; THP-1 LPS/ATP IL-1B secretion, AlphaLISA, 16 h; stronger effect = lower value; AID 743279, 2014; in the data active = activity change below about -50%; inconclusive = mostly about -30% to -49%; also: % is scaled to controls: 0 for no effect and ±100 for the full control effect
#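 Secreted IL-1B measured by AlphaLISA bead assay after 16 h compound exposure of THP-1 cells; compounds (final up to 57.5 uM) added 1 h before LPS (250 ng/mL) and ATP (1.25 mM) stimulation; lower signal means less secretion.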
# TDP1 cell noCPT – qHTS for Inhibitors of human tyrosyl-DNA phosphodiesterase 1 (TDP1): qHTS in cells in absence of CPT | hit rate 15% among 420,000 | AID 686978, 2013 | Potency, µM (top dose mostly 46.2 µM), without a hit: at the top dose activity change, negative = growth inhibition, usual class: inhibitors | DT40 Tdp1-/- hTDP1 cells, no CPT, ATP luminescence, 48 h; also: potency is read from the fitted curve at half-maximal effect; % is scaled to controls: 0 for no effect and ±100 for the full control effect; nearly all actives have a fitted effect of over 55% in size
#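 Stably hTDP1-transfected Tdp1-null chicken DT40 cells were treated with library compounds minus camptothecin and grown for at least 48 hr at 37 °C, after which cellular ATP was quantified by luminescence.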
# TDP1 cell CPT – qHTS for Inhibitors of human tyrosyl-DNA phosphodiesterase 1 (TDP1): qHTS in cells in presence of CPT; chicken DT40 Tdp1-/-;hTDP1 cells + 20 nM CPT, ATP luminescence, 48 h; Potency, µM (top dose mostly 46.2 µM), without a hit: at the highest dose activity change, negative = growth inhibition, actives largely listed as inhibitors; hit rate 12% among 420,000; also: potency is read from the fitted curve at half-maximal effect; % is scaled to controls: 0 for no effect and ±100 for the full control effect; nearly all actives have a fitted effect of over 55% in size
#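 Chicken DT40 Tdp1-/- cells complemented with human TDP1, 400 cells/well, exposed to compounds plus 20 nM camptothecin for at least 48 h at 37 C; viability read as ATP content by CellTiter-Glo luminescence.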
# MCF10A rereplic – A quantitative high throughput screen for small molecules that induce DNA re-replication in MCF 10a normal breast cells. MCF 10A DNA re-replication, Hoechst nuclear intensity, 48 h. Potency, µM (highest dose often 46.1 µM), inactives show top-dose activity, positive = re-replication, actives largely listed as activators. hit rate 2.9% among 350,000; also: potency is read from the fitted curve at half-maximal effect; % of control where 0% means no effect; nearly all actives have a fitted effect of over 50% in size
# Chronic BCR inh – qHTS Assay to Find Inhibitors of Chronic Active B-Cell Receptor Signaling; ABC-DLBCL IkBa-CBG/CBR reporter, luminescence ratio, 4 h; Potency, µM (highest dose often 46.1 µM), for inactives: at the highest dose activity change, negative = inhibition, usual class: inhibitors; hit rate 0.05% among 340,000; AID 493014, 2011; active = well fitted inhibition curve with a large enough effect in the signal ratio, with a control signal flat, not every such curve was filed as active; inconclusive = small, poorly fitted or top-dose-only effect, or effect the other way, or a change in a side signal; the % refers to the signal ratio;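 also: potency is read from the fitted curve at half-maximal effect; plate controls were basal doxycycline-induced cells for no effect and cells given 10 µM MG132 for full effect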
#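 Compounds up to 46 uM were incubated four hours with TMD8 cells whose green CBG68 luciferase is fused to IkappaBalpha; red CBR luminescence normalised the signal, and concentration-effect curves were fitted to fusion, red and ratio data.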
# * hit, by the source's call; i = inactive; ? = inconclusive; / = not tested or not shown; [ ] = dose if it differs, or a comment. The list is not random: actives were taken first. Their share in the collection is about 19%. Unless noted, calls follow the shape of the dose curve; as a rule, active = well fitted curve in the direction sought with a large enough effect; inconclusive = small, poorly fitted or top-dose-only effect, or another doubt; inactive = no such curve, though single readings can be large; an effect the other way counts as inactive or inconclusive.
SMILES,SW480 rerep,IL-1B inflam inh,TDP1 cell noCPT,TDP1 cell CPT,MCF10A rereplic,Chronic BCR inh
Cc1cc(C)c2c(CC(=O)N(Cc3ccc(N(C)C)cc3)Cc3ccco3)coc2c1,/,/,21µM*,15µM*,/,/
Nc1[nH]c(=S)nc2nnsc12,/,/,11µM*,11µM*,/,/
O=c1oc(CCO)cc2ccc(Br)cc12,-6%,11,6%,0%,?,-3%
CCCCNC(=O)c1cc2nc(-c3ccc(OC)cc3)cc(C(F)(F)F)n2n1,/,-6,26µM*,?,/,/
COc1ccc(N(C(=O)c2cccnc2)S(=O)(=O)c2ccc(Cl)cc2)cc1,3%,-16,-15%,?,-3%,1%
O=C(Nc1ccccc1N1CCCC1)c1ccc([N+](=O)[O-])o1,5.2µM*,-93*,?,23µM*,23µM*,5%
CCCCC1C2C(=O)N(c3ccc(C)cc3)C(=O)C2ON1c1ccccc1 (configuration not stated),-79%,3,-2%,2%,-3%,?
CCC(Sc1nnc(C)n2c1cc1occc12)C(=O)Nc1ccccc1F (configuration not stated),/,/,26µM*,21µM*,/,/
Nc1nc(NCCCN2CCOCC2)nc(Nc2cccc(F)c2)c1[N+](=O)[O-],0%,-5,?,?,10%,8%
COc1ccc(C2CC(C(F)(F)F)n3nc(C(=O)N(C)Cc4cn(C)nc4C)c(Cl)c3N2)cc1 (configuration not stated),0%,38,18µM*,?,-1%,-17%
CSc1nc(C(=O)NCc2nc(-c3cccc(NC(=O)c4ccccn4)c3)oc2C)cs1,/,/,?,10%[9.04 µM],/,/
O=C(Oc1ccccc1Cl)c1cc(-c2ccc3c(c2)OCCO3)on1,/,/,6%,-6%,/,/
Cc1oc(-c2ccccc2NC(=O)c2ccsc2)nc1CN(C)CC1CC=CCC1 (configuration not stated),/,/,4%,-3%[9.04 µM],/,/
Cn1c(=O)c2c(nc(NCCNC(=O)c3ccco3)n2Cc2ccccc2)n(C)c1=O,0%,0,?,?,26µM*,3%
COc1ccc(N(C(=O)COc2ccc(F)cc2)S(=O)(=O)c2ccc(C)cc2)cc1,4%,0,-13%,-5%,-22%,4%
O=C(Nc1ccc(Br)c(Br)c1)C1CCCO1 (configuration not stated),-3%,?,-8%,-8%,26%,/
CCSc1nnc(NC(=O)CSc2nc3c(c(=O)n2CCOC)SC(C)C3)s1 (configuration not stated),0%,26,23µM*,16µM*,1%,1%
CN(CC(=O)Nc1cccc(F)c1)C(=O)CC1CCCCC1,2%,-10,-17%,-32%,5%,4%
CCN(CC(=O)NC(C)(C)C)C(=O)COc1c(Cl)cc(Cl)c2ccc(C)nc12,-9%,0,13µM*,23µM*,18%,?
COc1ccc(S(=O)(=O)N2CCCC2CNC(=O)C(=O)NCc2ccccc2Cl)cc1 (configuration not stated),?,-18,23µM*,?,?,-18%

# Assay outcomes from PubChem.
